# Assay results reported in PMC7862700, “An all-to-all approach to the identification of sequence-specific readers for epigenetic DNA modifications on cytosine”.
# Assays:
# Assay in all cases: DAPPL (digital affinity profiling via proximity ligation, sequencing); 10 mM Tris-HCl pH 7.5, 50 mM NaCl, 1 mM DTT, 4% glycerol, room temperature, 30 min; GST-TFs on glutathione beads, 16-mer random dsDNA library, 0.1% formaldehyde crosslink after washing; high values mean tight binding
# Settings in all cases: protein: recombinant; tags: N-terminal GST; dsDNA, one strand shown
# ELK1 = target: T1, ELK1 (Homo sapiens, UniProt P19419 1-428)
# T1 sequence: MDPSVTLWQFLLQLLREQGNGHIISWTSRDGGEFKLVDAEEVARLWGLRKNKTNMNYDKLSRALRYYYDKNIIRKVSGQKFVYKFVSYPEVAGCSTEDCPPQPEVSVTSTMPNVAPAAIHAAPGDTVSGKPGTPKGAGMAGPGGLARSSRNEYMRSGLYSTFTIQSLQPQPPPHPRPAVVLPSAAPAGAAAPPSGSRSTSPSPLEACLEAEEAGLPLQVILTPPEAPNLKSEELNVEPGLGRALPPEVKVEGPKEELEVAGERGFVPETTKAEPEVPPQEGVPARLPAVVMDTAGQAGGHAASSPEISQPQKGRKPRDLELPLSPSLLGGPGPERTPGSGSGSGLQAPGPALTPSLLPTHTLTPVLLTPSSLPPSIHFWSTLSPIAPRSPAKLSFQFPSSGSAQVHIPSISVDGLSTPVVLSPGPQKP
# In short: (§1)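 Yeast served to express human transcription factors as GST fusions, which were then captured on glutathione beads and labelled with DNA barcodes. Pooled with a tag-only sample, they were incubated with 200 nmole of a 16-mer random double-stranded DNA library for 30 min at room temperature in Tris/NaCl/DTT/glycerol buffer, washed, crosslinked with 0.1% formaldehyde, ligated by proximity, amplified by PCR and sequenced. Dividing each hexamer's read frequency for a factor by its frequency for the tag-only sample gives the binding signal.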
# GABPA = target: T2, GABPA (Homo sapiens, UniProt Q06546 1-454)
# T2 sequence: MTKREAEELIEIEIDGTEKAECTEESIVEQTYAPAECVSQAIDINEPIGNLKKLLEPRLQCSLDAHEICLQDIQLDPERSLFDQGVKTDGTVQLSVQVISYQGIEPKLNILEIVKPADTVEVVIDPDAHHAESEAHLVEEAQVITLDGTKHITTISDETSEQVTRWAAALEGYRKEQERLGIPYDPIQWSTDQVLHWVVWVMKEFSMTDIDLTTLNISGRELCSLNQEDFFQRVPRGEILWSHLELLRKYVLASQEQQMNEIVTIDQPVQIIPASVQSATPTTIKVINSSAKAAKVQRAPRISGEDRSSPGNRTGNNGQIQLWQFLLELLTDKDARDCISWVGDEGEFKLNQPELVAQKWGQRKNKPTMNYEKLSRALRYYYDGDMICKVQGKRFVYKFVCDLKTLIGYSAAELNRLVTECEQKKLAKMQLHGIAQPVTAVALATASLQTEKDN
# In short: as §1
# EHF = target: T3, EHF (Homo sapiens, UniProt Q9NZC4 1-300)
# T3 sequence: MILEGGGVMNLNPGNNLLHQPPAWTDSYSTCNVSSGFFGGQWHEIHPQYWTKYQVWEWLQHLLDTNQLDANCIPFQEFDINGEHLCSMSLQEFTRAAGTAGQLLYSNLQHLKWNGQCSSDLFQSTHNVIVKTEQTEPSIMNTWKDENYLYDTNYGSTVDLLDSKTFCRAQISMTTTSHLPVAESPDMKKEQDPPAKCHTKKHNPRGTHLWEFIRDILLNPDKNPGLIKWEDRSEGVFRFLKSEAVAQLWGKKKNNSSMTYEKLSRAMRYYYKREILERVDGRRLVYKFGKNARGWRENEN
# In short: as §1
# ELK3 = target: T4, ELK3 (Homo sapiens, UniProt P41970 1-407)
# T4 sequence: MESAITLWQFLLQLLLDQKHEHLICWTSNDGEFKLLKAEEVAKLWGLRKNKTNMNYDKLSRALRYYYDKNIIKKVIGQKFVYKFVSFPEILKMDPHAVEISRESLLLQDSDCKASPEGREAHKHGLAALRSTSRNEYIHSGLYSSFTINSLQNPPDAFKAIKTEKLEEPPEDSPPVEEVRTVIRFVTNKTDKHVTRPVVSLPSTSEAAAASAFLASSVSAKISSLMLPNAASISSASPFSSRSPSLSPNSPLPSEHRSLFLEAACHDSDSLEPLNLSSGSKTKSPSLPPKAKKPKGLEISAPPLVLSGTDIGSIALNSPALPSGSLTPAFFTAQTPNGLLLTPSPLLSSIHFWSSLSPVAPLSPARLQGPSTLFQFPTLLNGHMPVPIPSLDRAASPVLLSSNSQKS
# In short: as §1
# SPIC = target: T5, SPIC (Homo sapiens, UniProt Q8N5J4 1-248)
# T5 sequence: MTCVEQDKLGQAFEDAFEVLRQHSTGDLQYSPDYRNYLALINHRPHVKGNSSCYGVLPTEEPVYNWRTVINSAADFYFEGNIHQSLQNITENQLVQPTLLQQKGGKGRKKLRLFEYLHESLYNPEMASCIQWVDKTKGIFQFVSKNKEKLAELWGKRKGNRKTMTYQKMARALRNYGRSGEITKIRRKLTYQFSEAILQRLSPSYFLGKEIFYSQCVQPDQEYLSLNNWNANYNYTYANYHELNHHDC
# In short: as §1
# ELF3 = target: T6, ELF3 (Homo sapiens, UniProt P78545 1-371)
# T6 sequence: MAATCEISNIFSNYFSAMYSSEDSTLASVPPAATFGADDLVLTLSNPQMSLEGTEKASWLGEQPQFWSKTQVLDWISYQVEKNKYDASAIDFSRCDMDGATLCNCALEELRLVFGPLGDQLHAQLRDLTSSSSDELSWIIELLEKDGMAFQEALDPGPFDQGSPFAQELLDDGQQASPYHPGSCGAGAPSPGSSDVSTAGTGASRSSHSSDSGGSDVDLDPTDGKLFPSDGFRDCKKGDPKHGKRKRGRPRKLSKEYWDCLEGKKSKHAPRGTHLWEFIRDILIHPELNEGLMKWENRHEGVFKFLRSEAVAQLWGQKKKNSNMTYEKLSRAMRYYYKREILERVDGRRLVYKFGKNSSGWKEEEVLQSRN
# In short: as §1
# ERF = target: T7, ERF (Homo sapiens, UniProt P50548 1-548)
# T7 sequence: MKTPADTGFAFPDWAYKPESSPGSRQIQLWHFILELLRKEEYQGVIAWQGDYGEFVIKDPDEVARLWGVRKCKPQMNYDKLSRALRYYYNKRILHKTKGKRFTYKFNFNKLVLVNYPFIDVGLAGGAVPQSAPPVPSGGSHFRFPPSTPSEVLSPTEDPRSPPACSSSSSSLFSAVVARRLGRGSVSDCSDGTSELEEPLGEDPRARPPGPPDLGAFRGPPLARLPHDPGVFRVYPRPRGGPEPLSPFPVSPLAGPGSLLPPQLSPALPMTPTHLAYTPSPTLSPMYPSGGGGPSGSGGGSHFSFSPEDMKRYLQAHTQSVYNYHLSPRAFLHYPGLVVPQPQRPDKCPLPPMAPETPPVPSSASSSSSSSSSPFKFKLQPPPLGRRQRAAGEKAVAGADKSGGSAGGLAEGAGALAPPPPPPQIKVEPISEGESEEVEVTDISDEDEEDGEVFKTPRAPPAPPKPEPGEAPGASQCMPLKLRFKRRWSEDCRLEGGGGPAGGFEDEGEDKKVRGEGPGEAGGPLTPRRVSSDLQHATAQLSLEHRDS
# In short: as §1
# ETS2 = target: T8, ETS2 (Homo sapiens, UniProt P15036 1-469)
# T8 sequence: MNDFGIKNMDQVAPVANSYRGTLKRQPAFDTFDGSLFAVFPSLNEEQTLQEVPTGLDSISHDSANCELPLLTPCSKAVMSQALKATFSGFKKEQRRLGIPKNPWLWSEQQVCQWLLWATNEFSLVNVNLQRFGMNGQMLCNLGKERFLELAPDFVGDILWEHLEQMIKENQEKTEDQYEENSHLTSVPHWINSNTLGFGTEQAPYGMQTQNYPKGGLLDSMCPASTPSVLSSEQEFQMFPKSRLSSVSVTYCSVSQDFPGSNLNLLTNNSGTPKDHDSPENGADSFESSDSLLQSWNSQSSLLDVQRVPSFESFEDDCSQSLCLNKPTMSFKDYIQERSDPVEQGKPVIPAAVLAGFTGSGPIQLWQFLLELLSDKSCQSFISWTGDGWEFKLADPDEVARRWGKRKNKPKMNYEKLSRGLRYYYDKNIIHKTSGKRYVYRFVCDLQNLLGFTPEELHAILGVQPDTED
# In short: as §1
# ETV3 = target: T9, ETV3 (Homo sapiens, UniProt P41162-2 1-143)
# T9 sequence: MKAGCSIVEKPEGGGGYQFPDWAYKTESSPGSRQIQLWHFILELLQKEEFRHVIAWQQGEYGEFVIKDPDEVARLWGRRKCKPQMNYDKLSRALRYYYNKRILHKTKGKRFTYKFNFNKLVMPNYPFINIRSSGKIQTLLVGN
# In short: as §1
# SPIB = SPIB (Homo sapiens, UniProt Q01892 1-262)
# In short: as §1
# ELK4 = target: T10, ELK4 (Homo sapiens, UniProt P28324-2 1-405)
# T10 sequence: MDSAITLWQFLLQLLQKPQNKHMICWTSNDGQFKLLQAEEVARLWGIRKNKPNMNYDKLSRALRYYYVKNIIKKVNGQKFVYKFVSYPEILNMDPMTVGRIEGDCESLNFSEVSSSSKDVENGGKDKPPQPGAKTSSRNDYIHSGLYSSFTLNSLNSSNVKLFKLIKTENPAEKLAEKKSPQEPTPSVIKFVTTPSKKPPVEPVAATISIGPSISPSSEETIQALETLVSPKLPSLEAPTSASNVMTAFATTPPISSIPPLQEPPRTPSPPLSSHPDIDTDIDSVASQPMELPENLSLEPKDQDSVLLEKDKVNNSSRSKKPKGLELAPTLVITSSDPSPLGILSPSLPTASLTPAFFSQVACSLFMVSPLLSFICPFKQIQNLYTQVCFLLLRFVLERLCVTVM
# In short: as §1
# ETV1 = ETV1 (Homo sapiens, UniProt P50549 1-477)
# In short: as §1
# ETV7 = target: T11, ETV7 (Homo sapiens, UniProt Q9Y603 1-341)
# T11 sequence: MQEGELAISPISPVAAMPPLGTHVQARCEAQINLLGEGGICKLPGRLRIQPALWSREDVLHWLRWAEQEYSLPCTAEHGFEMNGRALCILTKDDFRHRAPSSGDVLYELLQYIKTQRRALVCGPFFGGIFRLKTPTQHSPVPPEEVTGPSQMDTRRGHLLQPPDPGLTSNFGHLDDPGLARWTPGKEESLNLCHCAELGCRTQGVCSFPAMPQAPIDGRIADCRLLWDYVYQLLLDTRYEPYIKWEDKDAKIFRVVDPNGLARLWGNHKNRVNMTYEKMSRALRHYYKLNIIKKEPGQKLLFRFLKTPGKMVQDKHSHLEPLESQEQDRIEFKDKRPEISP
# In short: as §1
# ETV3L = target: T12, ETV3L (Homo sapiens, UniProt Q6ZN32 1-361)
# T12 sequence: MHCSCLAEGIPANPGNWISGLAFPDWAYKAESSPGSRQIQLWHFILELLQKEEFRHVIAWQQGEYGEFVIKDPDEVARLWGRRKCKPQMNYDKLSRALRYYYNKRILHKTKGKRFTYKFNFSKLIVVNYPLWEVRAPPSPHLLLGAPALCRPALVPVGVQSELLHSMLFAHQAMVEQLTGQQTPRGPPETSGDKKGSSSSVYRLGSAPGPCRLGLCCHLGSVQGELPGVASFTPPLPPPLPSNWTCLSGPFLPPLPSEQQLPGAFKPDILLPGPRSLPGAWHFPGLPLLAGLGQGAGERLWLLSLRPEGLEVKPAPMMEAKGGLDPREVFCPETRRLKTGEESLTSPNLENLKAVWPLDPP
# In short: as §1
# SPIB, sequence (Q01892 whole entry): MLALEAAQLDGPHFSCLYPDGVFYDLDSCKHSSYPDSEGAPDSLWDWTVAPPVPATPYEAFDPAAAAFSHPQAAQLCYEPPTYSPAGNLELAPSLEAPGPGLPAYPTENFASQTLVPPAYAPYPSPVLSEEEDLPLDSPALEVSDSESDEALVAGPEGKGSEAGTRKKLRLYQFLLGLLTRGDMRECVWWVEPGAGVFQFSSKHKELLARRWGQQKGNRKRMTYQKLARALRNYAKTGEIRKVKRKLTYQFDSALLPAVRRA
# ETV1, sequence (P50549 whole entry): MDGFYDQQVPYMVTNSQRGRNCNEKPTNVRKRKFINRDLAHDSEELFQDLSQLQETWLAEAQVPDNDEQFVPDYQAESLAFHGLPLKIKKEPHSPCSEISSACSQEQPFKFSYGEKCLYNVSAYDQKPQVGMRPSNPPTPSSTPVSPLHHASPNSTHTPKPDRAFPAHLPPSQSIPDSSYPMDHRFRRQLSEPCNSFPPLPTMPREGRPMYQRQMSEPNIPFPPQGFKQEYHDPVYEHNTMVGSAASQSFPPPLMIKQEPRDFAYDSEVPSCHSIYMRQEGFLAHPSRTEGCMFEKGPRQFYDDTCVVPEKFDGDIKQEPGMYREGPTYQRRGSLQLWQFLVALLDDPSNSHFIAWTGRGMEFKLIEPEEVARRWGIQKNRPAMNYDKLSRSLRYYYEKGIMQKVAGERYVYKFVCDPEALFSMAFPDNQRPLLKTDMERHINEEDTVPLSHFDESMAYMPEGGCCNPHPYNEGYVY
Sequence,binding signal (ELK1),binding signal (GABPA),binding signal (EHF),binding signal (ELK3),binding signal (SPIC),binding signal (ELF3),binding signal (ERF),binding signal (ETS2),binding signal (ETV3),binding signal (SPIB),binding signal (ELK4),binding signal (ETV1),binding signal (ETV7),binding signal (ETV3L)
TATGAG,"1.02 fold enrichment (6-mer frequency, TF over GST control)","1.03 fold enrichment (6-mer frequency, TF over GST control)","1.04 fold enrichment (6-mer frequency, TF over GST control)","1.02 fold enrichment (6-mer frequency, TF over GST control)","1.16 fold enrichment (6-mer frequency, TF over GST control)","1.08 fold enrichment (6-mer frequency, TF over GST control)","1.1 fold enrichment (6-mer frequency, TF over GST control)","1 fold enrichment (6-mer frequency, TF over GST control)","1.09 fold enrichment (6-mer frequency, TF over GST control)",,,,,
GGGTAT,,,,"1.04 fold enrichment (6-mer frequency, TF over GST control)",,,,"1.02 fold enrichment (6-mer frequency, TF over GST control)",,"1.02 fold enrichment (6-mer frequency, TF over GST control)","1.1 fold enrichment (6-mer frequency, TF over GST control)","1.01 fold enrichment (6-mer frequency, TF over GST control)","1.02 fold enrichment (6-mer frequency, TF over GST control)",
CAGTTC,"1.05 fold enrichment (6-mer frequency, TF over GST control)",,"1.02 fold enrichment (6-mer frequency, TF over GST control)",,"1.17 fold enrichment (6-mer frequency, TF over GST control)",,,,"1.13 fold enrichment (6-mer frequency, TF over GST control)","1.04 fold enrichment (6-mer frequency, TF over GST control)","1.07 fold enrichment (6-mer frequency, TF over GST control)",,,"1.05 fold enrichment (6-mer frequency, TF over GST control)"
